Experimental findings from the supplement of paper PMC8047044 are described below.

Experiment [1] deals with Neuro-2a. The experiment can be described thus: neurite formation score, plate-normalized to DMSO control mean 5.04 (score (0-8 scale)); higher = more or longer neurites. As to conditions: 1 µM. The protocol:
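Neuro-2a mouse neuroblastoma cells in PLL-coated 96-well plates were pre-treated for 1 h in DMEM(+) with each kinase inhibitor at 1 µM, then switched to serum-free DMEM(-) with inhibitor to induce neurite outgrowth and fixed about 2-3 h later. Three blinded observers scored neurite formation from 0 (no neurites) to 8 (long neurites on almost all cells).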

The subject of experiment [2] is Neuro-2a. Described as above. Conditions: 0.1 µM. The protocol: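 Neuro-2a mouse neuroblastoma cells in PLL-coated 96-well plates were pre-treated for 1 h in DMEM(+) with each kinase inhibitor at 0.1 µM, then switched to serum-free DMEM(-) with inhibitor to induce neurite outgrowth and fixed about 2-3 h later. Three blinded observers scored neurite formation from 0 (no neurites) to 8 (long neurites on almost all cells).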

Where “and” joins values, the source holds several entries; their conditions need not be identical. Identical values can stand only once. Counter-ions that a name gives are not always drawn.

Take `Cc1ccc(-n2nc(C(C)(C)C)cc2NC(=O)Nc2ccc(OCCN3CCOCC3)c3ccccc23)cc1` [BIRB 796 (Doramapimod)]: the results for the neurite formation score in the experiment with Neuro-2a [1] and with Neuro-2a [2] were 4.57 and 4.21, respectively.
As to `Cc1nc(Nc2ncc(C(=O)Nc3c(C)cccc3Cl)s2)cc(N2CCN(CCO)CC2)n1`, the results for the neurite formation score in the experiment on Neuro-2a [1] and in the experiment on Neuro-2a [2] were 1.57 and 2.38, respectively.
Take `CC(C)Oc1ccc(-c2cnc3c(-c4ccnc5ccccc45)cnn3c2)cc1`: the neurite formation score is 4.88 in the experiment on Neuro-2a [1] and 4.08 in the experiment with Neuro-2a [2].
As for `N#CC1(c2ccc(NC(=O)c3cccnc3NCc3ccncc3)cc2)CCCC1` [Apatinib], the neurite formation score turned out to be 4.54 with Neuro-2a [1] and 4.08 with Neuro-2a [2].
Consider `C[S+]([O-])c1ccc(-c2nc(-c3ccc(F)cc3)c(-c3ccncc3)[nH]2)cc1` (stereo not given), for which the results for the neurite formation score in the experiment with Neuro-2a [1] and in the experiment on Neuro-2a [2] were 4.57 and 4.88, respectively.
With `CNC(=O)c1ccc(-c2cnc3ncc(Cc4ccc5ncccc5c4)n3n2)cc1F`, the neurite formation score with Neuro-2a [1] was found to be 5.14; with Neuro-2a [2], 4.09.
`CN1CC[C@H](c2c(O)cc(O)c3c(=O)cc(-c4ccccc4Cl)oc23)[C@H](O)C1` [Flavopiridol hydrochloride]: the neurite formation score in the experiment with Neuro-2a [1] was 4.47; with Neuro-2a [2] it was 3.76.
Consider `Cn1c(=O)n(-c2ccc(C(C)(C)C#N)cc2)c2c3cc(-c4cnc5ccccc5c4)ccc3ncc21`, for which the neurite formation score is 2.9 with Neuro-2a [1] and 5.21 with Neuro-2a [2].
`CCCCCCCCCCCCCCCCCCOP(=O)([O-])OC1CC[N+](C)(C)CC1` [Perifosine]: the neurite formation score with Neuro-2a [1] is 4.57; in the experiment on Neuro-2a [2], 4.88.
Turning to `O=C(/C=C/c1ccc2ccccc2n1)c1ccncc1`, the neurite formation score in the experiment on Neuro-2a [1] was 5.21; with Neuro-2a [2], 3.08.
On to `C=CC(=O)N1CCC[C@@H](n2nc(-c3ccc(Oc4ccccc4)cc3)c3c(N)ncnc32)C1`, for which the neurite formation score is 3.24 with Neuro-2a [1] and 4.38 with Neuro-2a [2].
As for `Cc1cc(C)nc(NS(=O)(=O)c2ccc(NC(=S)NC(=O)COc3ccc(Br)cc3Cl)cc2)n1`, the neurite formation score in the experiment with Neuro-2a [1] came out at 3.9; with Neuro-2a [2], 3.88.
Turning to `CCn1c(-c2nonc2N)nc2c(C#CC(C)(C)O)ncc(OC[C@H]3CCCNC3)c21`, the neurite formation score worked out at 4.02 in the experiment with Neuro-2a [1] and 3.25 in the experiment with Neuro-2a [2].
For `CCCCCCCCCCCC(=O)OCC(CO)OC(=O)CCCCCCCCCCC` (stereo not given) [1,2-Dilauroyl-sn-glycerol], the neurite formation score turned out to be 4.54 with Neuro-2a [1] and 5.08 in the experiment with Neuro-2a [2].
For `COc1ccc(-c2cnc3c(-c4cccc5ncccc45)cnn3c2)cc1`, the results for the neurite formation score with Neuro-2a [1] and in the experiment with Neuro-2a [2] were 3.88 and 2.08, respectively.
Turning to `CC(C)[C@H](CO)Nc1nc(Nc2ccc(C(=O)O)c(Cl)c2)c2ncn(C(C)C)c2n1` [Purvalanol B], the values for the neurite formation score with Neuro-2a [1] and in the experiment on Neuro-2a [2] were 4.63 and 4.92, respectively.
For the molecule `CN1CCC(Nc2nc(Nc3ccc(Oc4ccccc4)cc3)c3c(=O)[nH]cc(Br)c3n2)CC1`, the results for the neurite formation score in the experiment with Neuro-2a [1] and in the experiment with Neuro-2a [2] were 3.29 and 4.25, respectively.
For `O=C(O)c1ccc(-c2c[nH]c3ncc(-c4ccccc4)cc23)cc1C1CCCC1` the same measures were 5.29 and 3.92.
In the case of `Clc1ccc(Nc2nnc(Cc3ccncc3)c3ccccc23)cc1` [Vatalanib (PTK787) 2HCl], the neurite formation score in the experiment with Neuro-2a [1] is 3.91; with Neuro-2a [2] it was 3.71.
With `N#CCNC(=O)c1ccc(-c2ccnc(Nc3ccc(N4CCOCC4)cc3)n2)cc1`, the neurite formation score in the experiment on Neuro-2a [1] amounted to 4.69; in the experiment with Neuro-2a [2] it was 4.92.
On to `C[C@@H]1CN(CC(=O)Nc2ccc3c(c2)Cc2cccc(-c4cc(=O)cc(N5CCOCC5)o4)c2S3)C[C@H](C)O1`, for which the neurite formation score with Neuro-2a [1] was determined as 3.9; in the experiment with Neuro-2a [2] it was 5.21.
For the molecule `Cc1c[nH]c(/C=C2\C(=O)Nc3ccccc32)c1CCC(=O)O`, the neurite formation score with Neuro-2a [1] turned out to be 6.02; in the experiment on Neuro-2a [2], 5.92.
`Brc1c(Br)c(Br)c2n[nH]nc2c1Br`: the neurite formation score was determined as 5.47 in the experiment on Neuro-2a [1] and 5.09 in the experiment on Neuro-2a [2].
As for `CCc1cc(Nc2nccc(-c3c(-c4ccc(OC)c(C(=O)Nc5c(F)cccc5F)c4)nc4ccccn34)n2)c(OC)cc1N1CCC(N2CCN(S(C)(=O)=O)CC2)CC1`, the neurite formation score in the experiment on Neuro-2a [1] stood at 4.91; with Neuro-2a [2], 4.71.
With `NC(=O)c1ccc(-c2nc(-c3ccc4c(c3)OCCO4)c(-c3ccccn3)[nH]2)cc1`, the neurite formation score in the experiment on Neuro-2a [1] amounted to 4.36; in the experiment with Neuro-2a [2], 4.92.
With `COc1ccc2c(c1)c(C1=C(c3c[nH]c4ccccc34)C(=O)NC1=O)cn2CCCN(C)C`, the neurite formation score turned out to be 5.24 in the experiment on Neuro-2a [1] and 5.54 in the experiment on Neuro-2a [2].
In the case of `CC[C@H](CO)Nc1nc(NCc2ccccc2)c2ncn(C(C)C)c2n1` [Roscovitine (Seliciclib,CYC202)], the neurite formation score with Neuro-2a [1] was determined as 4.57; with Neuro-2a [2] it was 4.38.
Regarding `Cc1cnc(Nc2ccc(OCCN3CCCC3)cc2)nc1Nc1cccc(S(=O)(=O)NC(C)(C)C)c1`, the neurite formation score in the experiment with Neuro-2a [1] came to 4.69; in the experiment with Neuro-2a [2], 3.58.
For `C=CC(=O)Nc1ccc2ncnc(Nc3ccc(OCc4cccc(F)c4)c(Cl)c3)c2c1` the same measures were 4.24 and 4.21.
Take `CCc1cncnc1N1CCN(Cc2nc3ccc(C(F)(F)F)cc3[nH]2)CC1`: the results for the neurite formation score in the experiment on Neuro-2a [1] and with Neuro-2a [2] were 4.54 and 4.42, respectively.
As for `Clc1ccc(C2(c3ccc(-c4cn[nH]c4)cc3)CCNCC2)cc1`, the neurite formation score with Neuro-2a [1] was determined as 5.24; in the experiment on Neuro-2a [2] it was 4.54.
In the case of `CN1CCN(C2CCN(C(=O)Nc3cc(Oc4ccc(NC(=O)C5(C(=O)Nc6ccc(F)cc6)CC5)c(F)c4)ccn3)CC2)CC1` [Golvatinib (E7050)], the neurite formation score worked out at 4.14 with Neuro-2a [1] and 3.76 in the experiment with Neuro-2a [2].
On to `CCCS(=O)(=O)Nc1ccc(F)c(C(=O)c2c[nH]c3ncc(Cl)cc23)c1F`, for which the results for the neurite formation score with Neuro-2a [1] and in the experiment with Neuro-2a [2] were 2.91 and 4.38, respectively.
In the case of `COc1ccc(CNC(=O)Nc2ncc([N+](=O)[O-])s2)cc1`, the figures for the neurite formation score with Neuro-2a [1] and in the experiment with Neuro-2a [2] were 4.91 and 4.71, respectively.
In the case of `N#Cc1c(NC(=O)c2cccc3ccccc23)sc2c1CCCC2`, the neurite formation score with Neuro-2a [1] is 0.543; in the experiment on Neuro-2a [2], 0.751.
Regarding `CC(C)(C)c1cnc(CSc2cnc(NC(=O)C3CCNCC3)s2)o1`, the neurite formation score in the experiment on Neuro-2a [1] worked out at 4.57; in the experiment with Neuro-2a [2] it was 4.38.
Take `CCOc1ccn(-c2ccc(F)cc2)c(=O)c1C(=O)Nc1ccc(Oc2ccnc(N)c2Cl)c(F)c1`: the values for the neurite formation score with Neuro-2a [1] and in the experiment on Neuro-2a [2] were 5.24 and 4.21, respectively.
For `Cn1cc(/C=C2\C(=O)Nc3cccnc32)c2ccccc21` the same measures were 4.54 and 4.08.
With `O=C1NC(=NCc2cccs2)S/C1=C\c1ccc2ncccc2c1`, the neurite formation score with Neuro-2a [1] worked out at 5.63; in the experiment with Neuro-2a [2], 4.25.
`Cc1cnc(Nc2ccc(N3CCN(C)CC3)cc2)nc1Nc1cccc(S(=O)(=O)NC(C)(C)C)c1`: the neurite formation score with Neuro-2a [1] was found to be 2.36; with Neuro-2a [2], 2.58.
On to `Oc1cc(O)cc(/C=C/c2ccc(O)c(O)c2)c1` [Piceatannol], for which the neurite formation score is 4.88 in the experiment on Neuro-2a [1] and 4.75 in the experiment on Neuro-2a [2].
With `COc1cc2c(Oc3ccc4[nH]c(C)cc4c3F)ncnc2cc1OCCCN1CCCC1` [Cediranib (AZD217)], the neurite formation score is 3.91 with Neuro-2a [1] and 4.71 with Neuro-2a [2].
For `CC(C)Nc1cc(-c2c[nH]c(C(=O)N[C@H](CO)c3cccc(Cl)c3)c2)c(Cl)cn1`, the neurite formation score in the experiment on Neuro-2a [1] is 3.47; in the experiment with Neuro-2a [2], 4.76.
Take `Cc1ccc2nc(NCCN)c3ncc(C)n3c2c1`: the neurite formation score with Neuro-2a [1] was 4.47 and 4.14; in the experiment with Neuro-2a [2], 4.09 and 3.42.
Take `CCOc1cc2ncc(C#N)c(Nc3ccc(OCc4ccccn4)c(Cl)c3)c2cc1NC(=O)/C=C/CN(C)C` [Neratinib (HKI-272)]: the neurite formation score with Neuro-2a [1] was 3.47; in the experiment on Neuro-2a [2] it was 5.09.
